# Cav32 inh = Cav3.2 calcium influx blockers – cell-based, Fluo-4 calcium fluorescence, FDSS, MLSMR library, primary screen. Voltage-dependent T-type calcium channel subunit alpha-1H (Homo sapiens), O95180. Cav3.2-expressing cells; stronger effect = lower value. B-score at 10 µM. 100,000 tested, 4% active;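 active = single-dose well whose peak fluorescence ratio is a statistical outlier from its plate by either plate-standardised score or position-corrected B-score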
# CYP2C19 act = human CYP2C19 activators, primary screen, biochemical, luminescence; Cytochrome P450 2C19 (Homo sapiens), P33261; recombinant CYP2C19, luciferin-H EGE luminescence; stronger effect = higher value; 0 = fully inhibited enzyme, 1 = untreated enzyme; activation factor at 5 µM; 96,000 tested, under 10 active; AID 1025, 2008;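 active = activation factor of at least 2 at 5 µM in the primary screen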;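 also: 0 = wells with 2.5 mM tranylcypromine and 1 = vehicle-only wells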
# CYP2C19 inhib = blockers of cytochrome P450 2C19 activity – biochemical, luminescence, ADME assay, primary screen; P33261; CYP2C19 Supersomes, luciferin-H EGE luminescence, 30 min; inhibition, % at 5 µM; 96,000 tested, 21% active; AID 778, 2007;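 active = CYP2C19 inhibition above a set limit at 5 µM in the primary screen, cut at about 50% in these data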;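 also: plate controls were negative control wells for no effect and 2.5 mM tranylcypromine positive control for full effect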
# CYP2C9 activ = human CYP2C9 activators, primary screen, biochemical, luminescence; recombinant CYP2C9, luciferin-H conversion; stronger effect = higher value; factor 1 = untreated enzyme, 0 = blocked; 96,000 tested, 1.4% active; activation factor at 5 µM; Cytochrome P450 2C9 (Homo sapiens), P11712;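 active = activation factor of 2 or more for CYP2C9 at a 5 µM dose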;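 also: 0 = sulfaphenazole-blocked wells and 1 = vehicle-only wells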
# Target sequence (P11712 whole entry, looked up): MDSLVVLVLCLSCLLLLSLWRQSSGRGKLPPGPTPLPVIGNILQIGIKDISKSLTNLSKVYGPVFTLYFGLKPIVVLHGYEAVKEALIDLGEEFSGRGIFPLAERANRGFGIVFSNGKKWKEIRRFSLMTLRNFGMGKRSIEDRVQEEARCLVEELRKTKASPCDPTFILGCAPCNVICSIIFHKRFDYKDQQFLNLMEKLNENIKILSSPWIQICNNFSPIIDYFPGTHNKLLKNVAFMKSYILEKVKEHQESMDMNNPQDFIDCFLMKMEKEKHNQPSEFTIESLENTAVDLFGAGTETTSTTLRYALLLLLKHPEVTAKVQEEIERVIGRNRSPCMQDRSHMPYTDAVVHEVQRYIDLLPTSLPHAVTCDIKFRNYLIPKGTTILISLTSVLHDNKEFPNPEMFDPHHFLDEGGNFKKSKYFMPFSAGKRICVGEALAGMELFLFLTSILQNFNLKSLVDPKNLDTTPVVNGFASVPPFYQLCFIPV
# CYP2C9 inhib = blockers of cytochrome P450 2C9 activity – biochemical, luminescence, ADME assay, primary screen; P11712; CYP2C9 Supersomes, luciferin-H conversion; inhibition, % at 5 µM; 96,000 tested, 20% active; AID 777, 2007;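 active = blocking of liver enzyme CYP2C9 beyond about 50% at 5 µM, limit read from the data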
# Active calls of the source: *; . = no result given. Sampled rows, rich in hits. Any-hit rate of the full collection: about 27%.
SMILES,Cav32 inh,CYP2C19 act,CYP2C19 inhib,CYP2C9 activ,CYP2C9 inhib
C=CCNC(=O)C1CC(=O)N(c2ccc(Br)cc2)C1 (stereo not drawn),0.25,0.7,32,1,2
O=c1c2c3c(sc2nc2n1CCCC2)CCCCC3,1.2,0.8,24,0.4,62*
CCC(C)NC(=O)c1ccccc1NC(=O)CN1C(=O)c2ccccc2S1(=O)=O (stereo not drawn),1.2,0.9,10,0.2,85*
COc1cc(NC(=O)CSc2nnc(-c3ccncc3)n2C2CCCCC2)ccc1NC(=O)c1ccco1,0.52,0.4,62*,0.3,72*
CN(C)NC(=O)c1ccsc1NC(=O)c1ccc(S(=O)(=O)N(C)C)cc1,0.49,.,.,.,.
COc1cc(-c2nc3ccccn3c2/N=C/c2ccccc2)ccc1O,.,1,5,0.8,16
O=C(COc1ccccc1)Nc1ccccc1N1CCN(c2ccccc2)CC1,-3.2,0.8,21,0.4,56*
CCC(C)NC(=O)C1c2ccccc2C(=O)N(c2ccc(OC)cc2)C1c1ccc(OC)cc1 (stereo not drawn),-0.74,1,0,0.8,15
CCCCn1c(SCc2cc(=O)n3ccsc3n2)nc2cc(C(=O)OC)ccc2c1=O,.,1,-3,0.9,12
COC(=O)c1c(C)cc(C)n2c1nc1ccccc12,-1.1,1,-1,1,2
CC12CCC(C(=O)NCc3ccc(Cl)cc3)(OC1=O)C2(C)C (stereo not drawn),1.6,0.2,84*,0.5,46
O=C(CSc1ncn[nH]1)c1ccc2c(c1)OCO2,0.11,0.9,8,1.2,-18
Cc1c(Br)c([N+](=O)[O-])nn1C(C)C(=O)N1CCCc2ccccc21 (stereo not drawn),-2.5,0.4,58*,0.6,41
CCCCN(CC)CCNc1c(NC2CCN(C(=O)OCC)CC2)c(=O)c1=O,-0.68,0.7,30,0.3,66*
COc1ccccc1Oc1ccc(S(=O)(=O)NCc2ccccn2)cc1,0.44,0.6,44,0.7,28
CCOc1ccc(CCNC(=O)C2CCCN(c3nn4c(=O)cc(C)nc4s3)C2)cc1 (stereo not drawn),2.5,0.8,22,0.4,63*
O=C(OCCN1C(=O)CCC1=O)c1ccc(S(=O)(=O)N2CCCCC2)cc1,.,1,-3,0.9,8
O=C(NNC(=O)c1ccc(SCC2CCCO2)c([N+](=O)[O-])c1)c1ccc(Cl)c([N+](=O)[O-])c1 (stereo not drawn),0.38,0.9,12,0.3,74*
CC(C)[C@H](NS(=O)(=O)c1ccccc1)C(=O)OCn1nnc2ccccc2c1=O,-0.35,0.6,37,0.8,18
Cc1nn(CCC(=O)NNC(=S)NCC(C)C)c(C)c1Br,0.062,0.4,63*,0.1,91*
CCOC(=O)CSc1nnc(CNC(=O)c2cccs2)n1CCc1ccccc1,-0.33,0.6,36,0.9,14
CC(=O)c1ccc(NC(=O)CSc2nnc(NC(=O)CN3CCOCC3)s2)cc1,-1.1,0.9,6,0.3,67*
CC(C)C12CN3CC(C(C)C)(CN(C1)C31C(=O)Nc3ccccc31)C2=O (stereo not drawn),0.51,1.2,-16,1.1,-14
CCc1cccc2c(C(=O)CSc3nnc(-c4ccoc4C)n3C)c[nH]c12,-0.97,0.3,65*,0.5,53*
Cc1ccccc1-n1nc2c(c1NC(=O)c1c(-c3ccccc3Cl)noc1C)CS(=O)(=O)C2,.,1,-2,0.9,5
SMILES,Cav32 inh,CYP2C19 act,CYP2C19 inhib,CYP2C9 activ,CYP2C9 inhib
CCc1ccc(NC(=O)c2ccc(C3SCC(=O)N3CCc3ccccc3)cc2)cc1 (stereo not drawn),.,0.5,47,0.3,66*
Cc1cc(C)n2c(SCC(=O)Nc3ncc(C(F)(F)F)cc3Cl)nnc2n1,0.33,0.7,26,0.4,63*
CCOC(=O)c1c(C)c(C(=O)NCc2ccc3c(c2)OCO3)c(C)n1C,0.66,0.6,40,0.4,60*
COc1ccc(CCNC(=O)c2nc3ncccn3n2)cc1OC,.,1,5,0.9,10
O=C(Nc1nnc(-c2ccc3c(c2)CCCC3)o1)c1ccccc1,-5.6*,1,3,0.7,31
O=C(CCn1nnc2ccccc21)Nc1nnc(COc2ccc(F)cc2)s1,-2,1,-1,0.8,18
CCCN1C(=O)CC(C(=O)OC)=C1C,0.25,1.1,-6,0.9,10
NCCCC[C@H](NC(=O)C1CCNCC1)c1nnc(CN)o1,0.14,.,.,.,.
COc1ccc(-c2nn(-c3ccccc3)cc2C(=O)Nc2nccs2)cc1,-5.8*,0.7,30,0.5,52*
Cn1c(=N)n(CC(=O)c2cccs2)c2ccccc21,0.63,1.1,-14,1.1,-10
CCN(C(=O)c1ccc2c(Cl)c3c(nc2c1)CCC3)c1cccc(C)c1,-5.6*,.,.,.,.
Cc1cc(-c2csc(NC(=O)c3ccc(=O)n(C)n3)n2)c(C)n1CC1CCCO1 (stereo not drawn),0.9,0.9,9,0.9,14
Cc1nc(=O)c(-c2ccccc2)c(C)n1-c1ccc(O)c(C(=O)O)c1,0.37,1,4,0.9,6
Cc1cccc(C)c1-n1nnnc1C1(Nc2ccccc2)CCCCC1,.,0.4,61*,0.4,61*
COCCNc1nc(SCC(=O)N2CCN(c3ccccc3)CC2)nc2ccccc12,0.061,.,.,.,.
Cc1cccc(-n2c(SCC(=O)Nc3nonc3C)nnc2-c2ccoc2C)c1,-0.76,0.6,45,0.5,54*
COc1ccc(Cl)cc1NC(=O)Cn1c(=O)n2nc(C)nc2c2ccccc21,-0.29,0.4,59*,0.7,34
O=S(=O)(NCC(c1cccnc1)N1CCN(c2ccc(F)cc2)CC1)c1ccccc1 (stereo not drawn),-0.59,.,.,.,.
CCCc1nnc(NC(=O)Cn2c(=O)oc3cc(Br)ccc32)s1,0.98,0.8,24,0.3,68*
CCOC(=O)Cc1csc(NC(=O)c2cc3c(s2)CCCC3)n1,-2.9,0.7,27,0.4,64*
CCOc1ccccc1NC(=O)CSc1nnc(-c2ccccc2Cl)n1Cc1ccco1,-7.7*,0.3,70*,0.5,49
O=C(O)c1cc(-c2ccccc2Cl)n[nH]1,0.24,1.1,-9,1.1,-9
O=C1c2ccccc2C(=O)N1CCCCn1c(=O)oc2ccccc21,-0.24,0.5,48,0.7,31
O=C(OCc1nc2ccccc2s1)c1cccs1,-5.2*,0.8,17,0.9,11
Cc1noc(NS(=O)(=O)c2ccc(NC(=O)c3cnc4n(c3=O)CCS4)cc2)c1C,-0.12,.,.,.,.
COc1cccc(CNC(=O)C2=C(C)C(=O)OC23CCC(C)CC3)c1 (stereo not drawn),-1,0.1,91*,0.7,25

# Bioassay records from PubChem.
